Experimental data reported in PubChem BioAssay (EPA / NIEHS).
Results filed as inconclusive are left out. Activity calls are given as the source filed them. Rule for the calls, unless noted: active = hit-call score of the fitted dose curve at least 0.9, where 1 is the maximum; inconclusive = response in the unintended direction; inactive = score below 0.9.

Legend:
[1] = Tanguay_ZF_120hpf_OTIC_legacy: (Legacy) Oregon State University Tanguay Lab 120 Hour Post-fertilization zebrafish Assay for Otic Vesicle Malformation (AID 2283639)
Method in brief: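 Brightfield scoring at 120 hpf, binary present/absent; DMSO negative control, 5uM trimethyltin chloride positive control. Static exposure at 28C, final DMSO 0.64% (vol/vol). Dead embryos not scored for malformation.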

[2] = Tanguay_ZF_120hpf_PE_legacy: (Legacy) Oregon State University Tanguay Lab 120 Hour Post-fertilization zebrafish Assay for Pericardial Edema (AID 2283640);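 for AC50: potency for increased incidence of pericardial edema versus DMSO baseline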
Method in brief: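 Zebrafish larvae are exposed from early development to 120 hpf at 28C, with 0.64% DMSO final. Each surviving larva receives a yes/no pericardial edema call by brightfield imaging, analysed relative to the DMSO baseline.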

[3] = Tanguay_ZF_120hpf_SOMI_legacy: (Legacy) Oregon State University Tanguay Lab 120 Hour Post-fertilization zebrafish Assay for Somite Malformation (AID 2283647)
Method in brief: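 Somitogenesis defects are recorded as binary calls in whole larvae at 120 hpf after continuous static chemical exposure starting at 6 hpf in dechorionated 5D embryos. DMSO serves as negative control and baseline.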

[4] = Tanguay_ZF_120hpf_PFIN_legacy: (Legacy) Oregon State University Tanguay Lab 120 Hour Post-fertilization zebrafish Assay for Pectoral Fin Malformation (AID 2283648);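 note: each larva judged yes or no for fin defect by brightfield with dead larvae skipped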
Method in brief: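 Pectoral fin malformation was recorded as a binary endpoint at 120 hpf in wild-type Tropical 5D larvae, which had been dechorionated and exposed statically from 6 hpf at 28C in 0.64% DMSO. Dead embryos were excluded.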

[5] = Tanguay_ZF_120hpf_CFIN_legacy: (Legacy) Oregon State University Tanguay Lab 120 Hour Post-fertilization zebrafish Assay for Caudal Fin Malformation (AID 2283649)
Method in brief: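 Single dechorionated 5D wild-type embryos are dosed at 6 hpf (final DMSO 0.64%) and held statically at 28C. Caudal fin malformation is recorded as present or absent at 120 hpf under brightfield, excluding dead embryos.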

[6] = Tanguay_ZF_120hpf_PIG_legacy: (Legacy) Oregon State University Tanguay Lab 120 Hour Post-fertilization zebrafish Assay for Pigmentation Malformation (AID 2283650)
Method in brief: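 Pigment malformation recorded as a binary call at 120 hpf in zebrafish (Tropical 5D) exposed singly from 6 hpf after pronase dechorionation. Static, sealed, 28C exposure, 0.64% DMSO; mortality excludes scoring; positive-direction fit against DMSO.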

[7] = Tanguay_ZF_120hpf_CIRC_legacy: (Legacy) Oregon State University Tanguay Lab 120 Hour Post-fertilization zebrafish Assay for Circulatory Malformation (AID 2283651)
Method in brief: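 Static exposure, 6–120 hpf, 28C, sealed and dark; one dechorionated 5D embryo/well; DMSO 0.64% v/v final. Binary circulation endpoint by brightfield; dead embryos not scored.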

[8] = Tanguay_ZF_120hpf_BRAI_legacy: (Legacy) Oregon State University Tanguay Lab 120 Hour Post-fertilization zebrafish Assay for Brain Malformation (AID 2283641)
Method in brief: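 Static exposure of staged wild-type embryos until 120 hpf, kept at 28C with light excluded and final DMSO of 0.64% (vol/vol). Presence or absence of brain malformation was noted under brightfield; mortality precluded scoring.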

[9] = read-out: kallikrein-3 (KLK3), KLK3 (gene 354); test: LTEA_HepaRG_KLK3: Life Technologies and Expression Analysis (LTEA) Assay for kallikrein-3 (KLK3) using HepaRG (AID 2283652; active = hit-call score of the fitted dose curve at least 0.9, where 1 is the maximum; inactive = score below 0.9); details: mRNA level, 48 h; actives raise or lower the signal
Method in brief: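 KLK3 transcript levels were measured by TaqMan qRT-PCR with normalisation to three housekeeping genes. HepaRG cultures received chemicals for 48 h at up to 100 uM (half-log, 8 points, 0.5% DMSO vehicle), fitted in both directions against DMSO.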

[10] = read-out: solute carrier (SLC22A6), SLC22A6 (gene 9356); test: LTEA_HepaRG_SLC22A6: Life Technologies and Expression Analysis (LTEA) Assay for solute carrier (SLC22A6) using HepaRG (AID 2283653; active = hit-call score of the fitted dose curve at least 0.9, where 1 is the maximum; inactive = score below 0.9); details: mRNA level, 48 h; actives raise or lower the signal
Method in brief: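 Gene-expression endpoint in HepaRG hepatic cells: duplicate 8-point concentration-response, highest 100 uM, 48 h treatment in serum-free medium with 0.5% DMSO. SLC22A6 expression measured by qRT-PCR, normalised to ACTB/GAPDH/POLR2A.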

Measured: AC50

CCNc1ccccc1
not listed: [8] | [9] | [10]
inactive: all other assays above

CC[C@H]1CC[C@H](NCc2cc3c(cc2OC)[C@H]2C[C@H]2C(=O)N3C)[C@H](c2ccccc2)N1
inactive: [1] | [2] | [3] | [4] | [5] | [6]

C1=CCCC=CCCC=CCC1
not listed: [8] | [9] | [10]
inactive: all other assays above

O=C(CCCCCCCCc1cccnc1)N1CCC(C=C(c2ccccc2)c2ccccc2)CC1
not listed: [8] | [9] | [10]
inactive: all other assays above

CC(=O)OC[C@H]1O[C@@](COC(C)=O)(O[C@H]2O[C@H](COC(C)=O)[C@@H](OC(C)=O)[C@H](OC(C)=O)[C@H]2OC(C)=O)[C@@H](OC(C)=O)[C@@H]1OC(C)=O
not listed: [8] | [9] | [10]
inactive: all other assays above

O=C(NS(=O)(=O)/C=C/c1ccccc1)c1ccc(F)cc1Cl
inactive: [1] | [2] | [8] | [5] | [6]

CCOc1cccc(-n2cc(C(=O)N3CCN(c4cc(C(=O)O)c5ccccc5c4)CC3)nc2-c2ccc(C)cc2)c1
inactive: [1] | [2] | [3] | [4] | [5] | [6]

NC(=O)NO
not listed: [3] | [9] | [10]
inactive: all other assays above

Nc1ccc(Nc2ccccc2)cc1
inactive: [1]
active: [2] 40 µM | [3] 40.1 µM | [4] 41.2 µM | [5] 47 µM | [6] 48.7 µM

CCCCC(CC)COC(=O)CCCCCCCCC(=O)OCC(CC)CCCC (stereo unspecified)
not listed: [8] | [9] | [10]
inactive: all other assays above

COCCOc1cc2cc(C(=O)NC3CCN(C(C)C)CC3)n(CC(=O)Nc3ccc(Cl)cn3)c2cn1
not listed: [8] | [9] | [10]
inactive: all other assays above

O=C(O)c1cc(N=Nc2ccc(S(=O)(=O)Nc3ccccn3)cc2)ccc1O
inactive: [1] | [2] | [3] | [4] | [5] | [6]

CC[C@H](C)C(=O)O[C@H]1C[C@@H](C)C=C2C=C[C@H](C)[C@H](CC[C@@H]3C[C@@H](O)CC(=O)O3)[C@H]21
not listed: [8] | [9] | [10]
inactive: all other assays above

COC(=O)c1ccccc1O
not listed: [8] | [9] | [10]
inactive: all other assays above

O=C(O)c1cccc(N(Cc2cccnc2)c2ccc(OC(F)F)c(OC(F)F)c2)c1
inactive: [1] | [2] | [3] | [4] | [5] | [7]

Cc1ccc(C)c(O)c1
not listed: [8] | [9] | [10]
inactive: all other assays above

O=c1n(CC2CO2)c(=O)n(CC2CO2)c(=O)n1CC1CO1 (stereo unspecified)
not listed: [8] | [9] | [10]
inactive: all other assays above

CCCCCCCCCCCCCCCO
not listed: [3] | [9] | [10]
inactive: all other assays above

Oc1ccc2c(c1)-c1ccccc1C2
inactive: [1] | [7]
active: [2] 34.5 µM | [3] 49.1 µM | [4] 36 µM | [5] 35.1 µM | [6] 41 µM

CC(C)=CCC/C(C)=C\CO
inactive: [1] | [2] | [4] | [5] | [6] | [7]

COC(=O)CC(=O)OC
inactive: [1] | [3] | [4] | [7]

COc1ccc2sc(C(=O)Nc3nnn[nH]3)c(OC(C)C)c2c1
inactive: [1] | [8] | [3] | [4] | [5] | [7]

COc1cccc(-c2ccc(/C=C\CN3CCCCCC3)cc2Cl)c1
inactive: [1] | [2] | [3] | [4] | [6]

COCCOCCOCCOC
inactive: [2] | [4] | [5] | [6]

C=CC(=C)CCC=C(C)C
not listed: [4] | [8]
inactive: all other assays above

CCc1cc(SCc2sc(-c3ccc(C(F)(F)F)cc3)nc2CN2CCN(c3ccc(OC)cc3)CC2)ccc1OCC(=O)O
inactive: [2] | [8] | [3] | [5] | [6] | [7]

Cc1[nH]cnc1C[C@H]1CCc2c(C)c3ccccc3n2C1=O
not listed: [1] | [9] | [10]
inactive: all other assays above

CC(C)c1cccc(C(C)C)c1N1C(=O)c2ccc(O)cc2C1=O
not listed: [3] | [6] | [8]
inactive: all other assays above

CN(C)c1ccc(N=NS(=O)(=O)O)cc1
inactive: [1] | [2] | [3] | [6] | [7]

O=C(O)CCN(C1(C(=O)NO)CCCC1)S(=O)(=O)c1ccc(Oc2ccc(F)cc2)cc1
inactive: [8] | [3] | [4] | [5] | [7]

CCCCCCc1ccc(O)cc1O
inactive: [1] | [2] | [4] | [6] | [7]

CC(=O)OCCC(C)C
inactive: [1] | [2] | [5]

Cc1ccc(O)cc1
inactive: [1] | [2] | [4] | [6] | [7]

C=CCCCCCCCCC(=O)O
not listed: [1] | [9] | [10]
inactive: all other assays above

O=C(O)CC(O)C(=O)O (stereo unspecified)
inactive: [2] | [3] | [4] | [5] | [6] | [7]

COC(=O)c1c(Cl)c(Cl)c(C(=O)OC)c(Cl)c1Cl
inactive: [1] | [2] | [3] | [5] | [7]

Nc1cccc(N)c1
inactive: [1] | [2] | [3] | [4] | [6]

CN(C)c1ccc(Cc2ccc(N(C)C)cc2)cc1
not listed: [1] | [9] | [10]
inactive: all other assays above

Clc1nc(Cl)c(Cl)c(Cl)c1Cl
inactive: [1] | [3] | [4] | [5] | [6] | [7]

Cc1ccc(S(=O)(=O)O)cc1C
inactive: [1] | [8] | [3] | [4] | [5] | [7]

CNS(=O)(=O)c1cc(C(=O)N2CCC(CCN3C4CCC3CC(n3c(C)nc5ccccc53)C4)(c3cccc(F)c3)CC2)c(Cl)cc1F (stereo unspecified)
inactive: [1] | [2] | [3] | [4] | [6]

O=C1CCCCCN1
inactive: [1] | [2] | [3] | [5] | [6] | [7]

Cn1cnc([N+](=O)[O-])c1Sc1ncnc2nc[nH]c12
inactive: [1] | [3] | [5] | [7]

O=C1CCC(N2C(=O)c3ccccc3C2=O)C(=O)N1 (stereo unspecified)
inactive: [1] | [4] | [5] | [6] | [7]

Nc1nc2ncc(CNc3ccc(C(=O)N[C@@H](CCC(=O)O)C(=O)O)cc3)nc2c(=O)[nH]1
inactive: [1] | [2] | [5] | [6] | [7]

CCOCCO
inactive: [2] | [8] | [5] | [6] | [7]

CC1(C)C(=O)N(Br)C(=O)N1Br
inactive: [2] | [3] | [4] | [5] | [6] | [7]

CC1=CC(=O)CC(C)(C)C1
inactive: [1] | [2] | [4] | [5] | [6] | [7]

CCCCCCCCO
inactive: [2] | [3] | [4] | [5] | [6]
